# Source: PubChem BioAssay
# A selection: hits, their analogues and other compounds. The true share with any hit is near 1.2%.
# LANA DNA inh: blocks KSHV LANA C-terminal domain binding to DNA; MBP-C-LANA/FAM-LBS DNA binding, fluorescence polarization; inhibition, % at 9 µM; hit rate 0.078% among 340,000;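 active means highest replicate inhibition at or above 60% at 9 µM, even if other replicates fall short; inactive means all replicates below 60% inhibition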;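 further: 0% = neutral control wells and 100% = 4 µM acridine orange control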
# Keap1-Nrf2 PPI: inhibitors of human Keap1-Nrf2 protein-protein interaction | Q14145 | Keap1 Kelch-Nrf2 peptide fluorescence polarization, 1536-well | inhibition, % at 9.4 µM | hit rate 0.15% among 340,000 | AID 504523; in the data active means inhibition above about 12%;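 further: human Keap1 Kelch domain with fluorescein labeled Nrf2 9mer peptide probe; 0% = neutral control wells and 100% = peptide positive control; higher means more block of Keap1 binding to Nrf2 peptide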
# MEX-5 binding: C. elegans MEX-5 TCR-2 RNA binding activity. MEX-5/FITC-TCR2 RNA binding, fluorescence polarization; hits give low values. activity score (negative = inhibition of binding), % at 10 µM. hit rate 0.38% among 300,000. Q9XUB2;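 active means inhibition past about -25% in most replicates, and total fluorescence under double the plate's negative control median, limit read from the data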;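 further: 0% = DMSO and -100% = 5 µM competing unlabeled TCR2 RNA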
# Target sequence (Q9XUB2 whole entry, looked up): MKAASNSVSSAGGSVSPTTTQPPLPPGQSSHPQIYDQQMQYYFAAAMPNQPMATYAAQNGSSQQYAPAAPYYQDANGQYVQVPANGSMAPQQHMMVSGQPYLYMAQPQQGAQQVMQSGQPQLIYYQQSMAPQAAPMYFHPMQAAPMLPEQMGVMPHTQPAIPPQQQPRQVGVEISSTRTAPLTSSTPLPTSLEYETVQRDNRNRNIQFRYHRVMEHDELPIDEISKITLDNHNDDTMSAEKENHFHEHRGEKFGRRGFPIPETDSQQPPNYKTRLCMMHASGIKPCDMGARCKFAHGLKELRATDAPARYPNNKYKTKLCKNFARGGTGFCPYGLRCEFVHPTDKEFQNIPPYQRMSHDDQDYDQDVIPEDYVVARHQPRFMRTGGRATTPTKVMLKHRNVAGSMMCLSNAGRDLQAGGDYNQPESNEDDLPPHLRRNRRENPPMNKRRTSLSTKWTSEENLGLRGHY
# GLD-1 TGE inh: GLD-1-TGE RNA interaction inhibition (C. elegans); Q17339; purified GLD-1 + fluorescein TGE RNA, fluorescence polarization; inhibition, % at 5.96 µM; hit rate 0.44% among 320,000; AID 2280;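 active means percent inhibition above a per-plate cutoff, the plate mean of test compounds plus 3 SD, cut at about 30% in these data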;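 further: 0% = DMSO wells with GLD-1 and probe and 100% = wells lacking GLD-1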
# E coli Lon inh: inhibitors of E. coli Lon protease | AID 602123 | inhibition, % at 7.94 µM | purified E. coli Lon protease, fluorescence polarization | P0A9M0 | hit rate 0.42% among 360,000; in the data active means inhibition above about 13%, passing the limit was not always enough;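 further: 0% = enzyme with probe and DMSO and 100% = no enzyme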
# Bcl-xL primary: inhibitors of human Bcl-xL | GST-Bcl-xL / FITC-Bim BH3 peptide fluorescence polarization | Q07817 | inhibition, % at 10.9 µM | hit rate 0.7% among 320,000;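 active means inhibition above the mean of all tested compounds plus 3 SD, cutoff set per campaign, cut at about 30% in these data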;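 further: 0% = DMSO wells and 100% = unlabeled Bim-BH3 peptide competitor; inhibitors lower millipolarization by displacing the labeled peptide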
# eLon confirm: confirmation of E. coli Lon protease inhibitors. purified E. coli Lon, fluorescence polarization. hit rate 31% among 1,400. AID 602230. inhibition, % at 7.94 µM. shares compounds with E coli Lon inh; in the data active means inhibition above about 16%;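 further: 0% = enzyme with probe and DMSO and 100% = no enzyme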
# * marks the source's active call; other numbers are inactive results; ? = inconclusive; . = no result shown.
SMILES,LANA DNA inh,Keap1-Nrf2 PPI,MEX-5 binding,GLD-1 TGE inh,E coli Lon inh,Bcl-xL primary,eLon confirm
CC(=O)c1c(C)[nH]c(C(=O)OCC(=O)Nc2nnc(-c3ccccc3)o2)c1C,2.8,0.1,.,3.1,-7.5,2.4,.
COc1cc(OC)c(C=NNC(=S)NC23CC4CC(CC(C4)C2)C3)c(OC)c1,-6.9,5.4,.,.,-0.8,.,.
O=C1C(=Cc2cccn2-c2ccccc2)C(=O)c2ccccc21,2.5,-6.8,?,105.0*,61.5*,40.8*,38.8*
O=C1CCCc2c1sc1nc3n(c(=O)c21)CCCCC3,-0.5,2.5,0.8,-4.3,-4.3,4.2,.
CCn1c(SCC(=O)Nc2ccc(N3CCOCC3)cc2)nnc1-c1ccco1,0.1,-2.0,0.7,-3.0,27.1*,3.1,2.0
O=C(NCCc1ccccc1)c1cccc(NC(=O)C2CCCC2)c1,0.6,-4.1,.,.,16.1*,.,-1.3
CCCc1nc2c3ccccc3ccn2c1CC1CCCCC1,.,.,.,.,-4.1,.,.
CC(=O)c1ccc2noc(-c3ccc(F)cc3)c2c1,10.8,1.3,-14.9,109.6*,16.4*,97.8*,58.1*
CSc1ccc(C2C(C(=O)c3ccco3)=C(O)C(=O)N2c2nnc(SC)s2)cc1 (stereo not given),4.0,0.8,-59.3*,92.7*,40.8*,111.1*,48.8*
Cc1ccccc1CSc1ccc(S(=O)(=O)N2CCCC2)cn1,-1.5,-1.1,.,0.7,1.4,.,.
Cc1ccc(S(=O)(=O)NCc2ccc3c(c2)cc(C)n3C)cc1,0.4,-1.0,3.7,25.4,16.3*,14.7,-1.8
O=C1OC(Nc2cc(Br)cc3cccnc23)c2ccccc21 (stereo not given),1.3,-0.8,.,11.1,42.4*,64.4*,-3.8
Cc1ccc(S(=O)(=O)N2CN(Cc3ccco3)c3nc4ccccc4nc32)cc1C,1.4,-5.0,7.0,11.3,15.4*,10.4,-6.6
Cc1ccccc1-c1cnc2c(c1)C(=O)N([C@@H](C)CO)C[C@@H](C)[C@H](CN(C)Cc1ccccc1F)O2,.,.,.,.,0.6,.,.
CCCCCCNc1c(C(=O)OCC)c(=O)[nH]c2ccccc12,0.1,-1.7,-1.2,-2.5,2.3,-4.2,.
COc1cccc(OCC(=O)N(C)Cc2nc(-c3cccc(C)c3)no2)c1,0.8,3.3,-2.2,1.2,1.2,-4.5,.
Cc1cc(Br)ccc1OCC(=O)NNC(=O)c1cnccn1,0.8,2.1,-7.5,-4.1,70.8*,2.4,-7.3
COc1cc(COCC(O)CN2CCN(CCN3C(=O)c4cccc5cccc(c45)C3=O)CC2)cc(OC)c1OC (stereo not given),-0.1,-4.7,-15.6,2.8,18.1*,7.5,17.2*
Cc1ccc(C(=O)NCCc2ccc(F)cc2)s1,0.6,-4.9,0.9,0.9,14.1*,8.7,-7.0
Cc1ccc(S(=O)(=O)C(C#N)c2nc3ccccc3nc2N2CCN(C)CC2)cc1 (stereo not given),-0.2,-4.0,-0.2,4.7,-6.6,8.1,.
O=C1NC[C@H](CCCCN2C[C@H](Cc3ccc(O)cc3)N(Cc3ccccc3)C(=O)C2=O)N(CCc2ccccc2)C1=O,.,.,.,.,-2.0,.,.
O=C1CCCC/C1=C\Nc1ccc(C(=O)O)c(O)c1,13.3,-3.6,-9.2,3.1,44.0*,10.1,3.1
Cc1ccsc1C1C=C(c2cccc(Br)c2)Nc2ncnn21 (stereo not given),19.9,6.8,-1.6,92.3*,59.7*,109.9*,66.3*
Cc1nc(CCNC(=O)CC2C(=O)NCCN2CC(C)(C)C)nc2c1CCC2 (stereo not given),0.5,-3.2,-0.6,17.6,22.0*,27.7,12.0
COC1(OC)N=C(N)C2(C#N)C(c3ccccc3)NC(C)=CC12C#N (stereo not given),-0.1,-2.8,-5.9,5.6,-1.8,10.5,.
O=S1(=O)CCN(C2CC2)CC1,.,.,.,.,-2.7,.,.
C[C@@H]1CN([C@H](C)CO)C(=O)CCCn2cc(nn2)CO[C@H]1CN(C)S(=O)(=O)c1cccc(C#N)c1,.,.,.,.,0.6,.,.
COc1ccc(Cl)cc1-c1cc(C(=O)NCc2cccs2)[nH]n1,.,.,.,.,-3.6,.,.
CCCCC[C@@H](C)N1C[C@H](COCc2ccccc2)Oc2cc(N3CCC[C@@H]3COC)ccc2S1(=O)=O,.,.,.,.,3.9,.,.
